Experimental data from PubChem BioAssay AID1159580 (chemical genetic matrix, 2015).
Screen size: about 5,500 compounds; about 2,000 (36%) were called active. Another 18% or so got no clear call; they are omitted. Rule as the data show it: active = normalized growth mostly below about 0.91 (no sharp cut-off); inconclusive = no clear call, values can overlap the other calls; inactive = mostly above about 0.92. The list shows a part of the results.

Assay: chemical genetic growth profiling, strain panel (AID 1159580);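 also: tested at 20 µM; growth read once vehicle control cultures reached saturation at 30 °C; 1 = growth at the plate median or of vehicle wells; lower values mean less growth of the strain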
Conditions: S. cerevisiae deletion strains, growth OD
[1] = locus YAR019C, strain CDC15, stronger effect = lower value
[2] = locus YBL105C, strain PKC1, stronger effect = lower value
[3] = locus YBR135W, strain CKS1, stronger effect = lower value
[4] = locus YBR136W, strain MEC1, stronger effect = lower value
[5] = locus YBR160W, strain CDC28, stronger effect = lower value
[6] = locus YDL017W, strain CDC7, stronger effect = lower value
[7] = locus YDL028C, strain MPS1, stronger effect = lower value
[8] = locus YDL101C, strain DUN1, stronger effect = lower value
[9] = locus YDL108W, strain KIN28, stronger effect = lower value
[10] = locus YDL132W, strain cdc53, stronger effect = lower value
[11] = locus YDL214C, strain PRR2, stronger effect = lower value
[12] = locus YDR052C, strain DBF4, stronger effect = lower value
[13] = locus YDR054C, strain cdc34, stronger effect = lower value
[14] = locus YDR226W, strain ADK1, stronger effect = lower value
[15] = locus YDR477W, strain SNF1, stronger effect = lower value
[16] = locus YER123W, strain YCK3, stronger effect = lower value
[17] = locus YER133W, strain GLC7, stronger effect = lower value
[18] = locus YFL009W, strain cdc4, stronger effect = lower value
[19] = locus YFL029C, strain CAK1, stronger effect = lower value
[20] = locus YFR003C, strain YPI1, stronger effect = lower value
[21] = locus YFR019W, strain FAB1, stronger effect = lower value
[22] = locus YFR028C, strain CDC14, stronger effect = lower value
[23] = locus YGR040W, strain KSS1, stronger effect = lower value
[24] = locus YGR052W, strain FMP48, stronger effect = lower value
[25] = locus YGR092W, strain DBF2, stronger effect = lower value
[26] = locus YHR030C, strain SLT2, stronger effect = lower value
[27] = locus YHR079C, strain IRE1, stronger effect = lower value
[28] = locus YHR082C, strain KSP1, stronger effect = lower value
[29] = locus YHR205W, strain SCH9, stronger effect = lower value
[30] = locus YIL147C, strain SLN1, stronger effect = lower value
[31] = locus YJL095W, strain BCK1, stronger effect = lower value
[32] = locus YJL128C, strain PBS2, stronger effect = lower value
[33] = locus YJL157C, strain FAR1, stronger effect = lower value
[34] = locus YJR016C, strain ILV3, stronger effect = lower value
[35] = locus YJR066W, strain TOR1 (second series), stronger effect = lower value
[36] = locus YJR066W, strain TOR1, stronger effect = lower value
[37] = locus YKL048C, strain ELM1, stronger effect = lower value
[38] = locus YKL067W, strain YNK1, stronger effect = lower value
[39] = locus YKL101W, strain HSL1, stronger effect = lower value
[40] = locus YKL193C, strain SDS22, stronger effect = lower value
[41] = locus YKL203C, strain TOR2, stronger effect = lower value
[42] = locus YLR113W, strain HOG1, stronger effect = lower value
[43] = locus YLR133W, strain CKI1, stronger effect = lower value
[44] = locus YLR403W, strain SFP1, stronger effect = lower value
[45] = locus YML070W, strain DAK1, stronger effect = lower value
[46] = locus YMR001C, strain CDC5, stronger effect = lower value
[47] = locus YMR205C, strain PFK2 (second series), stronger effect = lower value
[48] = locus YMR277W, strain FCP1, stronger effect = lower value
[49] = locus YNL006W, strain LST8, stronger effect = lower value
[50] = locus YNL020C, strain ARK1, stronger effect = lower value
[51] = locus YNL161W, strain CBK1, stronger effect = lower value
[52] = locus YNL183C, strain NPR1, stronger effect = lower value
[53] = locus YNL207W, strain RIO2, stronger effect = lower value
[54] = locus YNL222W, strain SSU72, stronger effect = lower value
[55] = locus YNL307C, strain MCK1 (second series), stronger effect = lower value
[56] = locus YOL078W, strain AVO1, stronger effect = lower value
[57] = locus YOL136C, strain PFK27, stronger effect = lower value
[58] = locus YOR061W, strain CKA2, stronger effect = lower value
[59] = locus YOR119C, strain RIO1, stronger effect = lower value
[60] = locus YOR231W, strain MKK1, stronger effect = lower value
[61] = locus YOR329C, strain SCD5, stronger effect = lower value
[62] = locus YPL031C, strain PHO85, stronger effect = lower value
[63] = locus YPL153C, strain RAD53, stronger effect = lower value
[64] = locus YPL204W, strain HRR25, stronger effect = lower value
[65] = locus YPL209C, strain IPL1, stronger effect = lower value
[66] = locus YPR025C, strain CCL1, stronger effect = lower value
[67] = locus YPR106W, strain ISR1, stronger effect = lower value
[68] = locus YPR111W, strain DBF20, stronger effect = lower value
[69] = strain NNK1, stronger effect = lower value
[70] = strain TSCII, stronger effect = lower value

Measured: normalized growth

O=C(/C=C/Sc1nc2ccccc2s1)c1ccc(Cl)cc1
inactive: [1] 0.977 | [2] 0.972 | [3] 0.983 | [4] 0.986 | [5] 0.983 | [6] 0.983 | [7] 0.987 | [8] 0.975 | [9] 0.985 | [10] 0.983 | [11] 0.894 | [12] 0.99 | [13] 0.969 | [14] 0.981 | [15] 0.926 | [16] 0.872 | [17] 0.911 | [18] 0.98 | [19] 0.977 | [20] 0.981 | [21] 0.932 | [22] 0.986 | [23] 0.941 | [24] 0.92 | [25] 0.925 | [27] 0.78 | [28] 0.932 | [29] 0.743 | [30] 0.99 | [31] 0.854 | [32] 0.954 | [33] 0.896 | [34] 0.985 | [35] 0.808 | [36] 0.893 | [37] 0.958 | [38] 0.909 | [39] 0.927 | [40] 0.986 | [41] 0.975 | [43] 0.905 | [44] 0.901 | [45] 0.877 | [46] 0.978 | [47] 0.936 | [48] 0.988 | [49] 0.979 | [50] 0.911 | [51] 0.962 | [52] 0.923 | [53] 0.988 | [54] 0.981 | [55] 0.92 | [56] 0.981 | [57] 0.83 | [58] 0.953 | [59] 0.996 | [60] 0.811 | [61] 0.972 | [62] 0.912 | [63] 0.942 | [64] 0.882 | [65] 0.979 | [66] 0.972 | [67] 0.985 | [68] 0.979 | [69] 0.981 | [70] 0.983
active: [26] 0.697 | [42] 0.593 | locus YPL256C, strain CLN2, stronger effect = lower value 0.72

O=C(Nc1ccc(Cl)cc1)OCCSc1nc2ccccc2s1
active: [26] 0.757 | [42] 0.859
inactive: [1] 0.987 | [2] 0.973 | [3] 0.979 | [4] 0.976 | [5] 0.979 | [6] 0.983 | [7] 0.982 | [8] 0.985 | [9] 0.978 | [10] 0.979 | [11] 0.883 | [12] 0.994 | [13] 0.973 | [14] 0.987 | [15] 0.959 | [16] 0.887 | [17] 0.93 | [18] 0.981 | [19] 0.975 | [20] 0.977 | [21] 0.848 | [22] 0.975 | [23] 0.929 | [24] 0.911 | [25] 0.928 | [27] 0.902 | [28] 0.86 | [29] 0.695 | [30] 0.988 | [31] 0.845 | [32] 0.944 | [33] 0.894 | [34] 0.985 | [35] 0.811 | [36] 0.833 | [37] 1.01 | [38] 0.901 | [39] 0.952 | [40] 0.983 | [41] 0.987 | [43] 0.93 | [44] 0.899 | [45] 0.894 | [46] 0.976 | [47] 0.95 | [48] 0.979 | [49] 0.991 | [50] 0.929 | [51] 0.985 | [52] 0.846 | [53] 0.983 | [54] 0.976 | [55] 0.909 | [56] 0.977 | [57] 0.902 | [58] 0.928 | [59] 0.984 | [60] 0.931 | [61] 0.987 | [62] 0.955 | [63] 0.95 | [64] 0.922 | [65] 0.982 | [66] 0.977 | [67] 0.984 | [68] 0.972 | [69] 0.988 | [70] 0.979
